Only some compounds are listed: those with a hit (about 19% of all), similar ones and a draw of the others.
TDP1 cell CPT: growth inhibition of DT40 Tdp1-/-;hTDP1 cells with camptothecin (screen for TDP1 inhibitors). Potency, µM (top dose mostly 46.2 µM), for inactives: top-dose activity change, negative = growth inhibition, usual class: inhibitors. chicken DT40 Tdp1-/-;hTDP1 cells + 20 nM CPT, ATP luminescence, 48 h. AID 686979. actives 12% (n = 420,000); further: potency means the concentration at half of the fitted maximal effect; nearly all actives have a fitted effect of over 55% in size
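Chicken DT40 Tdp1-/- cells stably complemented with human TDP1 were seeded at 400 cells/well in medium containing 20 nM camptothecin, exposed to pin-transferred compounds, and grown at 37 °C for at least 48 hr. Viability was read as ATP luminescence.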
HT1080 IDH1KD tx: toxicity to HT-1080 IDH1 knockdown cells (counter line) | HT-1080 IDH1 knockdown viability, ATP luminescence, 48 h | Potency, µM (top dose mostly 46.1 µM), inactives show at the highest dose activity, negative = toxicity, most hits filed as cytotoxic | actives 2% (n = 360,000) | AID 686971;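 further: potency means the concentration at half of the fitted maximal effect; 0% = DMSO wells and -100% = cell-free medium wells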
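Assay cells: HT-1080 with IDH1 knockdown, 750 per well, RPMI/5% FBS. Exposure: 48 h at 37 °C following 2 h pre-incubation. Read: CellTiter-Glo luminescence; fitted concentration-response, curve class assigned.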
TDP1 cell noCPT: qHTS for Inhibitors of human tyrosyl-DNA phosphodiesterase 1 (TDP1): qHTS in cells in absence of CPT; DT40 Tdp1-/- hTDP1 cells, no CPT, ATP luminescence, 48 h; Potency, µM (highest dose often 46.2 µM), for inactives: at the highest dose activity change, negative = growth inhibition, hits mostly inhibitors; actives 15% (n = 420,000); AID 686978, 2013; further: potency means the concentration at half of the fitted maximal effect; nearly all actives have a fitted effect of over 55% in size
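DT40 Tdp1-/-;hTDP1 cells, no CPT (DMSO vehicle only), 400 cells/well; compounds pin-transferred; ≥48 hr, 37 °C; CellTiter-Glo 30 min RT dark, luminescence read.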
HT1080NT lethal: kills 2HG-producing HT-1080-NT fibrosarcoma cells; AID 686970; Potency, µM (top dose mostly 46.1 µM), for the others: at the top dose activity, negative = less viability, hits mostly cytotoxic; actives 1.6% (n = 360,000); HT-1080-NT fibrosarcoma viability, CellTiter-Glo ATP luminescence, 48 h;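 further: NT is the 2HG producing partner of a matched IDH1 knockdown line; potency means the concentration at half of the fitted maximal effect; 0% = DMSO-treated cells and -100% = media-only wells without cells; nearly all actives have a fitted effect of over 55% in size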
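Fibrosarcoma NT cells, 750 per well in 5% FBS RPMI, were exposed to compound for 48 hours. Viability: CellTiter-Glo luminescence.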
IL1B secr inh: inhibitors of inflammasome signaling (IL-1 beta secretion); THP-1 LPS/ATP IL-1B secretion, AlphaLISA, 16 h; active compounds read low; activity change, % at 57.5 µM; actives 4.7% (n = 360,000); in the data active means activity change below about -50%; inconclusive means mostly about -30% to -49%
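Secreted IL-1B measured by AlphaLISA bead assay after 16 h compound exposure of THP-1 cells; compounds (final up to 57.5 uM) added 1 h before LPS (250 ng/mL) and ATP (1.25 mM) stimulation; lower signal means less secretion.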
* = called active by the depositor; u = inconclusive; x = not tested or not shown; [ ] = remark or other dose. Unless noted, the call rests on the fitted dose curve; in most records, active means well fitted curve in the direction sought with a large enough effect; inconclusive means small, poorly fitted or top-dose-only effect, or another doubt; inactive means no such curve, though single readings can be large; an effect the other way counts as inactive or inconclusive. Unless noted, on the % scale 0 is the no-effect control and ±100 the full control effect.

SMILES	TDP1 cell CPT	HT1080 IDH1KD tx	TDP1 cell noCPT	HT1080NT lethal	IL1B secr inh
CSc1ccc2c(c1)N(CCC1CCCCN1C)c1ccccc1S2 (stereo not drawn)	15µM*	u	16µM*	18µM*	-20
CCC1CN(C(=O)N2CCC(C(=O)NCCc3ccccc3C)CC2)c2ccccc2O1 (stereo not drawn)	u	x	21µM*	x	x
COc1ccc2c(c1)C=C/C2=C\c1ccc(N(C)C)cc1	-70%	x	u	x	x
COc1ccc2c(c1)OC(C)CN(CCNC(=O)c1cccc(N3CCNC3=O)c1)C2 (stereo not drawn)	28%[9.04 µM]	x	-22%	x	x
Nc1sc2c(c1C(=O)NCCc1ccccc1)CCCC2	u	3%	15µM*	5%	-1
COc1cc(NC(=O)c2ccc(Cl)cc2)c(OC)cc1NC(=O)CN1CCCCC1	u	u	18µM*	u	-84*
Cc1ccc(C(=O)N(Cc2ccccc2)C(C)(C)C)cc1C	16µM*	-5%	15µM*	3%	-7
COCCn1c(CN2CCN(C(=O)c3ccco3)CC2)nc2c1c(=O)n(C)c(=O)n2C	-14%	0%	16%	-2%	-2
CC1CCN(S(=O)(=O)CCNC(=O)c2ccccc2)CC1	0%	15%	1%	15%	-2
CCOC(=O)Cc1csc(NC(=O)/C=C/c2ccc(Cl)cc2)n1	18µM*	-19%	u	-20%	0
Cc1ccc(C)c(CN2CCCN(Cc3cc(C)ccc3C)S2(=O)=O)c1	u	2%	9.2µM*	-9%	9
Cc1cc(NS(=O)(=O)c2ccc(NC(=O)CSc3nc4ncc(Br)cc4[nH]3)cc2)nc(C)n1	13%	19%	1%	1%	0
CCCCCCCCN1C(=O)[C@H](CC(=O)N2CCN(C(=O)C3CC3)CC2)C[C@@]2(C(=O)OCC)CCCC=C12	23µM*	u	23µM*	u	-66*
CCOc1ccc(CN2C(=O)C(=O)c3cccc(C)c32)cc1OC	u	x	1.6µM*	x	x
O=c1c2ccccc2nc(/C=C/c2ccccc2)n1CCCO	u	-3%	u	-10%	-17
COCCn1c(C)cc(C2=NNC(=NC(C)(C)C)SC2)c1C	-97%	-6%	18µM*	-17%	-9
O=C(CN(c1cccc([N+](=O)[O-])c1)S(=O)(=O)c1ccccc1)N1CCCCC1	0%	2%	10%	3%	-13
CCOc1ccc2nc(NC(=O)c3nc(SC(C)C)ncc3Cl)sc2c1	9.2µM*	x	8.2µM*	x	x
CCCCCCCCCC(=O)N[C@@H]1c2cc(OC)c(OC)cc2C[C@H]1OCc1ccccc1	-17%	7%	-14%	0%	82
CNc1cc(C(=O)Nc2cccc(OCc3ccccc3)c2)ncn1	u	0%	u	-1%	-20
COc1ccc(C(=O)NCC2Cc3c(F)ccc(-c4nc(C)cnc4C)c3O2)cc1F (stereo not drawn)	-2%[9.04 µM]	x	-25%	x	x
CCC(CC)=NNc1cccc([N+](=O)[O-])c1	-13%	u	-27%	-23%	0
CCOc1ccc(CNC(=O)c2ccc(Sc3ccc(Cl)cc3)c(NC(C)=O)c2)cc1OC	u	-14%	21µM*	-14%	u
COc1cc(/C=C/C(=O)OCC(=O)N2c3ccccc3NC(=O)C2(C)C)cc(OC)c1OC	18µM*	u	10µM*	u	-65*
Cc1cc(Nc2cccc(Cl)c2)nc2ccc(NC(=O)Cc3cccc(C(F)(F)F)c3)cc12	9.2µM*	x	7.3µM*	x	x
SMILES	TDP1 cell CPT	HT1080 IDH1KD tx	TDP1 cell noCPT	HT1080NT lethal	IL1B secr inh
C/C(=N\NC(=S)NC1CCCCC1)c1ccc(C#N)cc1	u	7%	u	4%	24
C/C(=N\NC(=O)Cn1nc(C)cc1C)c1ccc([N+](=O)[O-])cc1	3%	1%	-16%	-5%	-23
COc1cc(/C=N\NC(=O)c2ccccc2F)ccc1Oc1ccc([N+](=O)[O-])cn1	4.6µM*	7.3µM*	4.6µM*	21µM*	-12
CC1CCC(C(=O)NC(C(=O)OCC(=O)c2ccc(Br)cc2)C(C)C)CC1 (stereo not drawn)	u	x	21µM*	x	x
CCN(CC)S(=O)(=O)c1ccc(N/N=C(\C)c2ccncc2)c([N+](=O)[O-])c1	1%	-1%	u	4%	54
CCCn1c(=O)c2[nH]c(-c3ccc(OCC(=O)Nc4ccc(C#N)cc4)cc3)nc2n(CCC)c1=O	-29%	0%	u	0%	-16
O=C(Nc1ccnn1C1CCNCC1)c1ccc2c(c1)OCO2	-30%	-2%	-8%	1%	23
Cc1[nH]c2ccccc2c1/C=C/c1ccc2ccccc2n1	u	x	-111%	x	x
Cn1c(=O)c2c(-c3ccccc3)n3c4ccccc4nc(-c4ccccc4)c3c2n(C)c1=O	u	x	15µM*	x	x
OCCN1CCN(c2ncnc3sc4c(c23)CCCC4)CC1	u	-12%	u	-3%	-1
COc1ccccc1C(=O)Nn1c(C)nc2ccccc2c1=O	10µM*	-5%	u	1%	-6
Cc1ccc(-c2nc(CCN3C(=O)c4ccccc4C3=O)cs2)cc1	u	10µM*	-14%	u	-4
CSc1ccc(C2C(C#N)=C(N)Oc3cc4c(cc32)OCO4)cc1 (stereo not drawn)	21µM*	u	u	18µM*	-18
Nc1nonc1-n1nnc(C(=O)N/N=C/c2cc(Br)cs2)c1-c1ccccc1	u	u	u	-17%	-92*
Cc1c(C(=O)O)sc2[nH]c(=O)n(Cc3ccccc3)c(=O)c12	1%	1%	0%	4%	49
CN1CCC(NC(=O)Nc2cccc(C(F)(F)F)c2)CC1	12%	-3%	-8%	-8%	-9
Cc1c(Cl)cccc1NC(=O)C(=O)NCCc1csc(-c2cccc(F)c2)n1	-9%	x	-20%	x	x
CCOC(=O)C1=CCC(c2ccccc2)N(S(=O)(=O)c2ccccc2)C1 (stereo not drawn)	23µM*	-18%	18µM*	-16%	-1

Bioassay records deposited in PubChem BioAssay by National Center for Advancing Translational Sciences (NCATS).
